Several values for one entry are separate records, joined by “and”; a condition that tells them apart may be missing. Identical values can stand only once. About 5,700 (36%) of roughly 16,000 compounds were called active. Inconclusive results (about 24%) are left out. Some of the results follow. Unmarked numbers belong to inactive results. The call rests on the fitted dose curve; in most records, active means well fitted curve in the direction sought with a large enough effect; inconclusive means small, poorly fitted or top-dose-only effect, or effect the other way; inactive means no such curve, though single readings can be large or run the other way.
molecular target: Cytochrome P450 1A2 (Homo sapiens) (UniProt P05177); assay: Cytochrome panel assay with activity outcomes; details: recombinant CYP, pro-luciferin dealkylation, luminescence, p450-cyp1a2; series mostly up to 57.1 µM; activity, negative = inhibition: at the top concentration
On the % scale 0 is the no-effect control and ±100 the full control effect.

Cytochrome P450 1A2 (Homo sapiens), sequence (P05177 whole entry, looked up): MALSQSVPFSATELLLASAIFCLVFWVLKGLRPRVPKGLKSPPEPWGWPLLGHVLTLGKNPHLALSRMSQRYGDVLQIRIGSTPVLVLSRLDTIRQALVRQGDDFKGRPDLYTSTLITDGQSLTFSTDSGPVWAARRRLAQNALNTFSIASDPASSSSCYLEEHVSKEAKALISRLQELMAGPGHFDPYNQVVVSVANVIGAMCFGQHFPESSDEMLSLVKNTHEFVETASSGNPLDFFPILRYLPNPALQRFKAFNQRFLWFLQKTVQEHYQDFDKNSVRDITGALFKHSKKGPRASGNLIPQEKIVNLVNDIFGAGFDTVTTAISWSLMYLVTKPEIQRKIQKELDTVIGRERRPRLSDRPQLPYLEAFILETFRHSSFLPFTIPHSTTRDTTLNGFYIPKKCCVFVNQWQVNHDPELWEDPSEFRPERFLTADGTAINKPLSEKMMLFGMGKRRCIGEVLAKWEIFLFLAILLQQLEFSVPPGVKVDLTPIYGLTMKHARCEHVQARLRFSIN

Row | Structure (SMILES) | activity, negative = inhibition | AC50
1 | COc1ccc(NC(=O)N2CCCC3(CCNCC3)C2)cc1 | -1.6% | 
2 | O=C(O)C[C@H](S)C(=O)O | -2.96% [at 11.4 µM] | 
3 | CN1CCCN(C)C1c1cc([N+](=O)[O-])ccc1O | -14.3% [at 11.4 µM] | 
4 | NCCSCCc1ccccc1 |  | 5.01 µM (active)
5 | CCC(=O)Nc1ccc(NC(=O)CSc2nnnn2-c2cccnc2)cc1C | -9.78% | 
6 | CCc1cc2c(=O)c(-c3nc4ccccc4n3C)c(C)oc2c(CN(CC)CC)c1O | -17.4% | 
7 | O=C(CNC(=O)c1ccccn1)N/N=C/c1ccccc1 |  | 4.47 µM (active)
8 | Cc1cccc(CNc2ccnc(-c3cccc(C#N)c3)n2)c1 |  | 0.398 µM (active)
9 | Cc1ccccc1NC(=O)CN1CCC(n2nnc3ccccc32)CC1 | -9.11% | 
10 | COc1ccc(-c2nc3cnc(Nc4cccc(OC)c4)nc3n(Cc3cccs3)c2=O)cc1 | -12.7% | 
11 | COc1ccc2oc(-c3ccc(C)c(NC(=O)c4ccc(N5CCOCC5)c([N+](=O)[O-])c4)c3)nc2c1 | -27% | 
12 | O=C1[C@H]2O[C@@H]2[C@@H](O)[C@H]2[C@H]1CCn1c(=O)n(Cc3cc4c(cc3Cl)OCO4)c(=O)n12 | -4.53% [at 11.4 µM] | 
13 | Clc1ccccc1-c1ccc2ncnc(N3CCNCC3)c2c1 |  | 2 µM (active)
14 | CC(C)CO/N=C1/C[C@@H](O)[C@@H](O)[C@@H]2[C@@H]3C(=O)N([C@@H](C)c4ccccc4)C(=O)[C@H]3CC[C@@H]12 | -9.02% [at 11.4 µM] | 
15 | CCOC(=O)C(Sc1ncnc2c1sc1nc(N3CCOCC3)c3c(c12)CCCC3)c1ccccc1 (stereo unspecified) | -6.83% | 
16 | Cc1nc(SCC(=O)Nc2c(C)nn(C)c2C)c2cnn(-c3ccccc3)c2n1 | -21.6% | 
17 | O=C(c1ccco1)N1CCN(c2cc(=O)n(C3CCCCC3)c(=O)[nH]2)CC1 | 1.95% | 
18 | CC(CC(=O)O)(CC(=O)O)c1ccccc1 | -0.666% [at 11.4 µM] | 
19 | COc1cc([N+](=O)[O-])ccc1NC(=O)CCCOc1cccc(C)c1 |  | 7.94 µM (active)
20 | NS(=O)(=O)c1ccc(NCc2ccccc2OCc2ccccc2F)cc1 |  | 14.1 µM (active)
21 | NNC(=O)[C@@H](O)[C@H](O)[C@H](O)CO | -0.774% [at 11.4 µM] | 
22 | CCN(CC)S(=O)(=O)c1ccc(C(=O)Nc2ncn(Cc3ccccc3)n2)cc1 | -10.7% | 
23 | C=C[C@]1(C)C[C@H](OC(=O)CO)[C@]2(C)C3C(=O)CC[C@]3(CC[C@H]2C)[C@H](C)[C@H]1O (stereo partly specified) | -21% [at 2.29 µM] | 

Row | Structure (SMILES) | activity, negative = inhibition | AC50
24 | COc1ccc(-c2ccc3c(n2)CCCN3C[C@H](O)CN2CCCc3nc(-c4ccc(Br)cc4)ccc32)cc1 | -3.07% [at 11.4 µM] and -10.4% [at 11.4 µM] | 
25 | CN(Cc1ccco1)C(=O)C1CCC(=O)N1Cc1ccc(F)cc1 (stereo unspecified) | 17.4% | 
26 | Cc1cc([N+](=O)[O-])ccc1NCc1ccccc1 |  | 2.82 µM (active)
27 | O=C1[C@H]2CCn3c(=O)n(-c4ccccc4)c(=O)n3[C@H]2[C@H](O)[C@H]2O[C@@H]12 | -2.61% [at 11.4 µM] | 
28 | Oc1cc(CN2COc3ccccc32)c(O)cc1CNC1CCCCC1 | -14.2% [at 11.4 µM] | 
29 | O=C(N/N=C/c1ccc2c(c1)OCO2)/C(=C/c1ccc2c(c1)OCO2)NC(=O)c1ccccc1 | -28.9% | 
30 | COCCNC(=O)Cn1cnc2ccc(S(=O)(=O)N3CCC(C)CC3)cc2c1=O | -6.54% | 
31 | O=Nc1c(O)n(Cc2ccc(Cl)cc2)c2ccccc12 |  | 14.1 µM (active)
32 | Cc1noc(C)c1-c1nc(NC2CCNCC2)c2ccccc2n1 |  | 5.01 µM (active)
33 | CCOC(=O)N1CCN(C(=O)c2ccc(NC(C)=O)cc2)CC1 | 6.91% | 
34 | C/C(CC(=O)Nc1cc(C)ccn1)=N\NC(=O)COc1cccc(C)c1 |  | 14.1 µM (active)
35 | CN1CCN(c2cc(-c3ccc(N(C)C)cc3)ncn2)CC1 |  | 2.51 µM (active)
36 | Cc1nn(-c2ccc(F)cc2)c(C)c1NS(=O)(=O)c1ccc2ccccc2c1 |  | 15.8 µM (active)
37 | C[N+](C)(C)c1nc(N)nc2c1ncn2[C@H]1O[C@@H](CO)[C@@H](O)[C@H]1O | -4.9% [at 2.29 µM] | 
38 | COc1cc(CNCc2cccs2)ccc1OCC(=O)NC(C)(C)C |  | 3.16 µM (active)
39 | Cc1nn(-c2ccccc2)c(N2CCCCC2)c1/C=N/O |  | 1.58 µM (active)
40 | COc1ccc2cc1Oc1ccc(cc1)C[C@@H]1c3c(cc(OC)c4c3Oc3cc5c(cc3O4)CCN[C@H]5C2)CCN1C | -14.6% [at 11.4 µM] | 
41 | COc1ccc(N(CC(=O)NCc2cccc(OC)c2)S(=O)(=O)c2c(C)noc2C)cc1 | -21.9% | 
42 | O=C(C/C=N/OCc1ccc(F)cc1Cl)c1cnc(-c2ccccc2)s1 |  | 1.78 µM (active)
43 | COc1cccc(C2C3=C(CC(C)(C)CC3=O)OC(N)=C2[N+](=O)[O-])c1 (stereo unspecified) | 0.0849% | 
44 | COc1cccc([C@@H]2Oc3ccc(OC)cc3/C(=N/OC[C@@H](O)COCc3ccco3)[C@@H]2O)c1 | -3.42% [at 11.4 µM] | 
45 | C/C(=N/NC1=NCCN1)c1cn(C2=NCCN2)nc1C | -13.9% [at 2.29 µM] | 
46 | CN(C)c1ccc(-c2nccc(NCCN3CCOCC3)n2)cc1 |  | 1.26 µM (active)

Row | Structure (SMILES) | activity, negative = inhibition | AC50
47 | CC(C)(C)N1C(=O)[C@H]2[C@H]3[C@H](O)[C@H](O)C/C(=N/NC(=O)OCc4ccccc4)[C@@H]3CC[C@@H]2C1=O | -5.49% [at 11.4 µM] | 
48 | CC(C)CC(=O)N1CCN(Cc2cccc(F)c2)CC1 | -7.54% | 
49 | COc1ccc(COc2ccsc2C(=O)Nc2ccc(Cl)c(Cl)c2)cc1 |  | 3.16 µM (active)
50 | Cc1cc(C)c(C#N)c(Oc2ccc(F)cc2)n1 |  | 2.51 µM (active)
51 | CC(C)Oc1ccc(/C(O)=C2/C(=O)C(=O)N(Cc3cccnc3)C2c2ccco2)cc1 (stereo unspecified) | -5.23% | 
52 | O=C1NC(=S)N/C1=C/c1cccc([N+](=O)[O-])c1O | -17.8% | 
53 | CCN(CC)CCOC(=O)C1(c2ccc([N+](=O)[O-])cc2)CCCC1 |  | 3.16 µM (active)
54 | O=C(CSc1n[nH]c(-c2ccccc2O)n1)N1CCCc2ccccc21 |  | 2 µM (active)
55 | CCCOc1ccc(Cn2c(C)nc([N+](=O)[O-])c2SCC(O)COC)cc1[N+](=O)[O-] (stereo unspecified) | -20.4% | 
56 | Cc1cc(NC(=O)c2cccc(F)c2)no1 |  | 17.8 µM (active)
57 | CCc1c(O)nc2sc3ccccc3n2c1=O |  | 15.8 µM (active)
58 | Cc1ccc2ncc([N+](=O)[O-])n2c1 |  | 6.31 µM (active)
59 | CCOC(=O)C1=C(C)NC2(O)c3ccccc3C(=O)C12O (stereo unspecified) |  | 20 µM (active)
60 | CCOC(=O)C1CCCN(C(=O)CCn2nc(-c3ccccc3)ccc2=O)C1 (stereo unspecified) | -23.4% | 
61 | O=C(O)[C@@H]1CCCN1 | -12% [at 11.4 µM] | 
62 | O=C(c1cccc(F)c1)N1CCC2(CC1)CN(Cc1ccccc1)C2 | -5.98% | 
63 | CO[C@H]1COC(=O)C/C=C\[C@H](C)[C@@H](NS(=O)(=O)c2ccc(C)cc2)COC(=O)C/C=C\[C@@H]1C | -4.23% [at 11.4 µM] and -3.02% [at 11.4 µM] | 
64 | Cc1cnc(CNc2ncncc2-c2ccccc2C#N)cn1 |  | 0.251 µM (active)
65 | NS(=O)(=O)c1cccc2c1c([N+](=O)[O-])cc1nc(O)c(O)nc12 | -10.3% | 
66 | Cc1ccc(CS(=O)(=O)CCC(=O)N2CCOCC2)cc1 | -4.66% | 
67 | CC(C)[C@H](CO)Nc1nc(Nc2ccc(C(=O)O)c(Cl)c2)c2ncn(C(C)C)c2n1 | -16.8% | 
68 | Cc1noc(C)c1-c1nc(N2CCOCC2)c2ccccc2n1 |  | 0.316 µM (active)
69 | Cc1nn(C)c(C(=O)NNC(=S)Nc2ccc(Cl)cc2)c1[N+](=O)[O-] | -6.63% | 

Row | Structure (SMILES) | activity, negative = inhibition | AC50
70 | O=C(Nc1nnc(C2CC2)s1)C1Cc2ccccc2CN1S(=O)(=O)c1ccccc1F (stereo unspecified) |  | 12.6 µM (active)
71 | Cc1nc2cnc(N3CCN(C)CC3)nc2n(Cc2cccs2)c1=O |  | 12.6 µM (active)
72 | O=C1CCN(S(=O)(=O)c2ccccc2)N1 | -16.4% | 
73 | N=C(N)SCCc1ccncc1 | -17.8% [at 2.29 µM] | 
74 | CCOC(=O)c1c(C)n(C)c2ccc(OC(=O)c3ccco3)cc12 |  | 0.355 µM (active)
75 | Nc1nc(SCc2ccccc2[N+](=O)[O-])c2[nH]cnc2n1 |  | 5.01 µM (active)
76 | CN(C)c1ccnc(Oc2ccc(Cl)cc2)c1C#N |  | 2.51 µM (active)
77 | CC1=CC(=C2C(=O)c3ccccc3C2=O)C=C(C)O1 |  | 0.2 µM (active)
78 | CCCCn1nc2cc(C(=O)NCCCCc3ccccc3)ccc2c1OCC | 6.46% | 
79 | c1ccc(-c2nc(NCCCn3ccnc3)c3oc4ccccc4c3n2)cc1 |  | 0.0398 µM (active)
80 | CS(=O)(=O)N1CCC2(CCCN(C(=O)Nc3cccc(C#N)c3)C2)CC1 | 4.7% | 
81 | c1ccc2c(NC3CCNCC3)nc(-c3ccoc3)nc2c1 |  | 15.8 µM (active)
82 | COn1c(SC(C)C)nc2ccccc2c1=O |  | 0.708 µM (active)
83 | Cc1nc2c(c(-c3ccccc3)c1C#N)C(=O)c1ccccc1-2 |  | 0.2 µM (active)
84 | COC(=O)[C@@H]1CC[C@H](C)[C@@H](c2ccc(C)cc2)N1C(=O)c1ccc(/C=N\O[C@@H](C)CN2CCCc3nc(C)c(C)cc32)cc1 | -8.09% [at 11.4 µM] | 
85 | Fc1ccc(-c2cnc(-c3cccs3)o2)cc1 |  | 2.82 µM (active)
86 | OC[C@H]1NC[C@H](O)[C@@H](O)[C@H]1O | -2.04% | 
87 | CS(=O)(=O)Nc1cccc(-c2ccc3ncnc(N4CCOCC4)c3c2)c1 |  | 12.6 µM (active)
88 | COc1ccc(C(=O)Nc2ccc(OCC(F)(F)C(F)F)c(C(F)(F)F)c2)cc1OC | -9.8% | 
89 | Cn1c(=O)c(-c2cccs2)nc2cnc(N3CCNCC3)nc21 |  | 10 µM (active)
90 | Cc1cc(C)c(S(C)(=O)=O)c(Oc2ccc(C(C)(C)C)cc2)n1 |  | 4.47 µM (active)
91 | CC(C)CN1CCCC2(CCN(S(=O)(=O)c3ccccc3)CC2)C1 | 3.46% | 

Source: PubChem BioAssay AID1851 (National Center for Advancing Translational Sciences (NCATS), 2009)
